In PubChem BioAssay:
“And” between values parts separate entries of the source, which are not always exact repeats. Equal entries are not always repeated. Inconclusive results are not listed. The source made the active and inactive calls.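 The calls were made as follows, unless noted: active = normalized viability below 100% at a tested concentration; inactive = the rest.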

Experiments:
[1] = growth inhibition of DIPG glioma cells, dose response, cell-based, SU-DIPG-XVII, MIPE5.0, CellTiter-Glo, qHTS (AID 1347060; cut-off not given, nearly all actives have AC50 up to about 26 µM;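 as to AC50: cells exposed to compound for 48 hours before viability readout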); conditions: SU-DIPG-XVII viability, CellTiter-Glo ATP luminescence
[2] = growth inhibition of DIPG glioma cells, dose response, cell-based, SU-DIPG-XIII, MIPE4.0, CellTiter-Glo, qHTS (AID 1347061; cut-off not given, nearly all actives have AC50 up to about 37 µM;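 also: cells exposed to compound for 48 hours before readout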); conditions: SU-DIPG-XIII viability, CellTiter-Glo ATP luminescence
[3] = growth inhibition of DIPG glioma cells, dose response, cell-based, JHH-DIPG-1, MIPE4.0, CellTiter-Glo, qHTS (AID 1347062; cut-off not given, nearly all actives have AC50 up to about 27 µM;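 as to AC50: cells exposed to compound for two days before readout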); conditions: JHH-DIPG-1 viability, CellTiter-Glo ATP luminescence
[4] = growth inhibition of DIPG glioma cells, dose response, cell-based, SU-DIPG-IV, MIPE4.0, CellTiter-Glo, qHTS (AID 1347063; cut-off not given, nearly all actives have AC50 up to about 30 µM;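 also: compound exposure lasted 48 hours before the viability readout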); conditions: SU-DIPG-IV viability, CellTiter-Glo ATP luminescence
[5] = growth inhibition of DIPG glioma cells, dose response, cell-based, SU-DIPG-XIII, MIPE5.0, CellTiter-Glo, qHTS (AID 1347064; cut-off not given, nearly all actives have AC50 up to about 23 µM;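 as to AC50: cells exposed to compound for 48 hours before the viability read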); conditions: SU-DIPG-XIII viability, CellTiter-Glo ATP luminescence
[6] = viability loss in pontine glioma line – cell-based, SU-DIPG-XXV, MIPE5.0, CellTiter-Glo, qHTS, dose response (AID 1347065; cut-off not given, nearly all actives have AC50 up to about 26 µM;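 also: cells exposed to compound for 48 hours before ATP readout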); conditions: CellTiter-Glo ATP luminescence
[7] = SU-DIPG-VI glioma cell viability, MIPE4.0 library, CellTiter-Glo luminescence, qHTS (AID 1347066; cut-off not given, nearly all actives have AC50 up to about 30 µM;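 also: cells exposed to compound for 48 hours before readout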); conditions: CellTiter-Glo ATP luminescence
[8] = JHH-DIPG-1 glioma cell viability, MIPE5.0 library, CellTiter-Glo luminescence, qHTS (AID 1347067; cut-off not given, nearly all actives have AC50 up to about 26 µM;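 also: cells exposed to compound for 48 hours before readout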); conditions: JHH-DIPG-1 glioma viability, CellTiter-Glo ATP luminescence
[9] = SU-DIPG-XXV glioma cell viability, MIPE5.0 library, qHTS (AID 1347068; cut-off not given, nearly all actives have IC50 up to about 30 µM;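 as to IC50: cells exposed to compound for 48 hours before viability readout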)
[10] = sensitizers of A549 cells to miR-34 induction, primary screen, imaging, A549 dox-inducible miR-34, nuclei and caspase counts (AID 1347080;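 active = compounds whose cell count with miR-34 switched on is under 0.7 times the count with it off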); conditions: A549 miR-34 inducible, Hoechst nuclei count, 48 h
[11] = survival rescue of mitochondrial mutant cells in low glucose, primary screen, MELAS cybrids, Rieske KO mouse fibroblasts, CellTiter-Glo (AID 1508586;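 active = mean z-score across replicates of 1.96 or higher in either the MELAS or the Rieske mutant cell line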;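 also: z relative to plate mean and SD of compound and empty wells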)
[12] = modifiers of HSF1 nuclear foci, imaging, Selleck Cancer Library (AID 1347162; in the data active = plate-normalised HSF1 focus index below about 0.46); conditions: human cells, at 10 µM; SSMD: measured here: HSF1 foci SSMD mean; cell count: measured here: cell number; plate-normalised HSF1 focus index: stronger effect = lower value
[13] = ovarian cancer cell viability with rucaparib, profiling panel, oncology-focused library, rucaparib conditional (AID 1508598); conditions: patient-derived ovarian cancer cells, CellTiter-Glo viability, 144 h, stronger effect = lower value
[14] = stronger effect = lower value, cell number ratio, induced over uninduced
[15] = measured here: relative caspase fold change +Dox/-Dox
[16] = measured here: total cells with miR-34 induction, stronger effect = lower value
[17] = measured here: total cells without miR-34 induction
[18] = MELAS cybrid survival, CellTiter-Glo 48 h, stronger effect = higher value
[19] = Rieske KO mouse fibroblast survival, CellTiter-Glo 72 h
[20] = at 0.000305 µM, OCI-C5x cells, with rucaparib 10 µM, 100% = cells with rucaparib alone
[21] = at 0.000305 µM, OCI-C5x cells, without rucaparib
[22] = at 0.000305 µM, OCI-P5x cells, with rucaparib 20 µM, 100% = cells with rucaparib alone
[23] = at 0.000305 µM, OCI-P5x cells, without rucaparib
[24] = at 0.00122 µM, OCI-C5x cells, with rucaparib 10 µM, 100% = cells with rucaparib alone
[25] = at 0.00122 µM, OCI-C5x cells, without rucaparib
[26] = at 0.00122 µM, OCI-P5x cells, with rucaparib 20 µM, 100% = cells with rucaparib alone
[27] = at 0.00122 µM, OCI-P5x cells, without rucaparib
[28] = at 0.00488 µM, OCI-C5x cells, with rucaparib 10 µM, 100% = cells with rucaparib alone
[29] = at 0.00488 µM, OCI-C5x cells, without rucaparib
[30] = at 0.00488 µM, OCI-P5x cells, with rucaparib 20 µM, 100% = cells with rucaparib alone
[31] = at 0.00488 µM, OCI-P5x cells, without rucaparib
[32] = at 0.0195 µM, OCI-C5x cells, with rucaparib 10 µM, 100% = cells with rucaparib alone
[33] = at 0.0195 µM, OCI-C5x cells, without rucaparib
[34] = at 0.0195 µM, OCI-P5x cells, with rucaparib 20 µM, 100% = cells with rucaparib alone
[35] = at 0.0195 µM, OCI-P5x cells, without rucaparib
[36] = at 0.0781 µM, OCI-C5x cells, with rucaparib 10 µM, 100% = cells with rucaparib alone
[37] = at 0.0781 µM, OCI-C5x cells, without rucaparib
[38] = at 0.0781 µM, OCI-P5x cells, with rucaparib 20 µM, 100% = cells with rucaparib alone
[39] = at 0.0781 µM, OCI-P5x cells, without rucaparib
[40] = at 0.313 µM, OCI-C5x cells, with rucaparib 10 µM, 100% = cells with rucaparib alone
[41] = at 0.313 µM, OCI-C5x cells, without rucaparib
[42] = at 0.313 µM, OCI-P5x cells, with rucaparib 20 µM, 100% = cells with rucaparib alone
[43] = at 0.313 µM, OCI-P5x cells, without rucaparib
[44] = at 1.25 µM, OCI-C5x cells, with rucaparib 10 µM, 100% = cells with rucaparib alone
[45] = at 1.25 µM, OCI-C5x cells, without rucaparib
[46] = at 1.25 µM, OCI-P5x cells, with rucaparib 20 µM, 100% = cells with rucaparib alone
[47] = at 1.25 µM, OCI-P5x cells, without rucaparib
[48] = at 5 µM, OCI-C5x cells, with rucaparib 10 µM, 100% = cells with rucaparib alone
[49] = at 5 µM, OCI-C5x cells, without rucaparib
[50] = at 5 µM, OCI-P5x cells, with rucaparib 20 µM, 100% = cells with rucaparib alone
[51] = at 5 µM, OCI-P5x cells, without rucaparib

With `c1ccc(CNc2nc(NCc3ccccc3)c3ccccc3n2)cc1` the AC50 [1] was 14800 nM (active), the AC50 [2] was 7430 nM (active) and the AC50 [3] was 23500 nM (active). For the same molecule, the AC50 [4] was 20900 nM (active), the AC50 [5] was 16600 nM (active) and the AC50 [6] was 9340 nM (active). For the same molecule, the AC50 [7] was 23500 nM (active), the AC50 [8] was 10500 nM (active) and the IC50 [9] was 29500 nM (active). The fold change [10, 14] was 0.814 (inactive), the fold change [10, 15] was 0.477 and the cell count [10, 16] was 3510. The cell count [10, 17] was 4310, the z-score [11, 18] was -0.415 (inactive) and the z-score [11, 19] was -0.855.

With `COc1ncc(-c2ccc3nccc(-c4ccnnc4)c3c2)cc1NS(=O)(=O)c1ccc(F)cc1F` the AC50 [1] was 26.3 nM (active), the AC50 [2] was 46.9 nM (active) and the AC50 [3] was 1660 nM (active). The AC50 [4] was 10.5 nM (active), the AC50 [5] was 46.8 nM (active) and the AC50 [6] was 16.6 nM (active). The AC50 [7] was 33.2 nM (active), the AC50 [8] was 93.4 nM (active) and the IC50 [9] was 105 nM (active). For the same molecule, the fold change [10, 14] was 1.04 (inactive), the fold change [10, 15] was 0.656 and the cell count [10, 16] was 1270. For the same molecule, the cell count [10, 17] was 1220, the SSMD [12] was -1.81 and the cell count [12] was 6380. The plate-normalised HSF1 focus index [12] was 0.907 (inactive), the z-score [11, 18] was 1.15 (inactive) and the z-score [11, 19] was -2.62. For the same molecule, the viability [13, 20] was 107% (inactive), the viability [13, 21] was 105% (inactive) and the viability [13, 22] was 86.7% (active). The viability [13, 23] was 84.8% (active), the viability [13, 24] was 84.7% (active) and the viability [13, 25] was 89.8% (active). The viability [13, 26] was 67.8% (active), the viability [13, 27] was 69.1% (active) and the viability [13, 28] was 62.5% (active). For the same molecule, the viability [13, 29] was 53.2% (active), the viability [13, 30] was 43.9% (active) and the viability [13, 31] was 46.3% (active). The viability [13, 32] was 39.4% (active), the viability [13, 33] was 37.6% (active) and the viability [13, 34] was 31.6% (active). For the same molecule, the viability [13, 35] was 27% (active), the viability [13, 36] was 32.8% (active) and the viability [13, 37] was 30.6% (active). The viability [13, 38] was 24.3% (active), the viability [13, 39] was 17.1% (active) and the viability [13, 40] was 23.7% (active). For the same molecule, the viability [13, 41] was 23.6% (active), the viability [13, 42] was 17.6% (active) and the viability [13, 43] was 11% (active). The viability [13, 44] was 23.9% (active), the viability [13, 45] was 23.5% (active) and the viability [13, 46] was 13.9% (active). The viability [13, 47] was 8.06% (active), the viability [13, 48] was 10.5% (active) and the viability [13, 49] was 9.68% (active). For the same molecule, the viability [13, 50] was 2.14% (active) and the viability [13, 51] was 1.41% (active).

With `Cc1cccc(-c2[nH]ncc2-c2ccc3ncccc3n2)n1` the outcome [1] was “inactive”, the outcome [2] was “inactive” and the outcome [3] was “inactive”. The outcome [4] was “inactive”, the outcome [5] was “inactive” and the outcome [6] was “inactive”. The outcome [7] was “inactive”, the outcome [8] was “inactive” and the outcome [9] was “inactive”. The fold change [10, 14] was 0.969 (inactive) and 0.891 (inactive), the fold change [10, 15] was 0.983 and 0.417 and the cell count [10, 16] was 9850 and 8880. For the same molecule, the cell count [10, 17] was 10200 and 9960, the z-score [11, 18] was -0.572 (inactive) and the z-score [11, 19] was 0.111.

In the case of `CC1(C)OC2=C(C(=O)c3ccccc3C2=O)[C@H](NCc2ccccc2)[C@@H]1O`, the AC50 [1] is reported as 6610 nM (active), the AC50 [2] is reported as 5900 nM (active) and the AC50 [3] is reported as 2350 nM (active). For the same molecule, the AC50 [4] was 5900 nM (active), the AC50 [5] was 2950 nM (active) and the AC50 [6] was 3720 nM (active). For the same molecule, the AC50 [7] was 2640 nM (active), the AC50 [8] was 3320 nM (active) and the IC50 [9] was 8330 nM (active). The SSMD [12] was 0.824, the cell count [12] was 7240 and the plate-normalised HSF1 focus index [12] was 1.05 (inactive).

For `Cn1c(=O)c(F)c(Nc2ccc(I)cc2F)c2c(=O)n(C[C@@H](O)CO)cnc21`, the AC50 [1] was 66.1 nM (active), the AC50 [2] was 264 nM (active) and the AC50 [3] was 235 nM (active). The AC50 [4] was 3320 nM (active), the AC50 [5] was 132 nM (active) and the AC50 [6] was 295 nM (active). For the same molecule, the outcome [7] was “inactive”, the AC50 [8] was 66.1 nM (active) and the IC50 [9] was 1860 nM (active). The SSMD [12] was 1.8, the cell count [12] was 7260 and the plate-normalised HSF1 focus index [12] was 1.1 (inactive). For the same molecule, the viability [13, 20] was 107% (inactive), the viability [13, 21] was 128% (inactive) and the viability [13, 22] was 96.8% (active). For the same molecule, the viability [13, 23] was 106% (inactive), the viability [13, 24] was 102% (inactive) and the viability [13, 25] was 116% (inactive). The viability [13, 26] was 81.5% (active), the viability [13, 27] was 78.8% (active) and the viability [13, 28] was 104% (inactive). For the same molecule, the viability [13, 29] was 118% (inactive), the viability [13, 30] was 69% (active) and the viability [13, 31] was 76.3% (active). The viability [13, 32] was 102% (inactive), the viability [13, 33] was 111% (inactive) and the viability [13, 34] was 59.1% (active). The viability [13, 35] was 66.1% (active), the viability [13, 36] was 88.1% (active) and the viability [13, 37] was 103% (inactive). The viability [13, 38] was 54.4% (active), the viability [13, 39] was 64.1% (active) and the viability [13, 40] was 86.7% (active). For the same molecule, the viability [13, 41] was 88.4% (active), the viability [13, 42] was 43.7% (active) and the viability [13, 43] was 47.9% (active). The viability [13, 44] was 58.9% (active), the viability [13, 45] was 92.3% (active) and the viability [13, 46] was 34.4% (active). For the same molecule, the viability [13, 47] was 38.4% (active), the viability [13, 48] was 49.3% (active) and the viability [13, 49] was 61.2% (active). For the same molecule, the viability [13, 50] was 2.17% (active) and the viability [13, 51] was 26.7% (active).

For `O=C(c1ccc(C(=O)N2CCC(N3CCCC3)CC2)c(Nc2ccccc2)c1)N1CCC(N2CCCC2)CC1`, the outcome [1] was “inactive”, the outcome [2] was “inactive” and the outcome [3] was “inactive”. For the same molecule, the outcome [4] was “inactive”, the outcome [5] was “inactive” and the outcome [6] was “inactive”. The outcome [7] was “inactive”, the outcome [8] was “inactive” and the outcome [9] was “inactive”. The fold change [10, 14] was 0.897 (inactive), the fold change [10, 15] was 1.63 and the cell count [10, 16] was 8000. The cell count [10, 17] was 8920, the z-score [11, 18] was -0.111 (inactive) and the z-score [11, 19] was -0.294.
